EWS-Fli inh = inhibitors of EWS/Fli oncoprotein transcriptional activity | A673 NR0B1-luciferase reporter, viability-normalised | inhibition, % at 12.6 µM | actives 0.67% (n = 350,000);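 active = mean inhibition of at least 50% after viability correction, with every replicate also passing that limit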;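 also: firefly luciferase signal divided by Alamar Blue viability fluorescence both relative to DMSO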
PAX8 reporter = PAX8 transcriptional activity inhibition; RMG-I TPO-luciferase reporter, SteadyGlo, 24 h; inhibition, % at 12.6 µM; actives 1.2% (n = 360,000); AID 652154;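 active = mean replicate inhibition at least 60% with every replicate also reaching 60%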;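 also: luciferase light reporting Pax8 driven TPO promoter activity; plate controls were median of neutral control wells for no effect and mitoxantrone controls for full effect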
LGR2 antag = blocks bursicon-induced cAMP signaling via Drosophila LGR2; HEK293 LGR2, CRE-luciferase, bursicon-stimulated, 4 h; inhibition, % at 9.99 µM; actives 0.35% (n = 380,000); AID 720647;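 active = drop in luminescence signal, shown as inhibition above about 50% in the replicate tests, limit read from the data, passing the limit was not always enough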;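 also: agonist challenge used bursicon conditioned medium at about half maximal strength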
TROY NFkB inh = TROY signaling inhibition; actives 0.98% (n = 360,000); inhibition, % at 10 µM; Q293 LMP1-TROYcd NF-kB luciferase reporter, 4 h;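 active = compounds whose plate-normalised and pattern-corrected inhibition of the luciferase reporter signal at the single screening dose is 50% or more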
TWEAK Fn14 block = inhibitors of TWEAK-Fn14 interaction signaling. TWEAK-stimulated Fn14 reporter cells, luciferase luminescence, 8 h. inhibition, % at 10 µM. actives 2% (n = 360,000); in the data active = inhibition above about 50%
* marks the source's active call; other numbers are inactive results; nt = no result shown. Most compounds without a hit are left out; they make up all but 2.8% or so of the library.

SMILES	EWS-Fli inh	PAX8 reporter	LGR2 antag	TROY NFkB inh	TWEAK Fn14 block
Cc1c(NC(=O)c2cc3c(s2)-c2ccccc2OC3)cccc1[N+](=O)[O-]	nt	3	0	44	62*
O=C(CN1CCOCC1)NCC[C@@H]1CC[C@H](NC(=O)c2ccccc2F)[C@@H](CO)O1	0	-2	0	nt	nt
O=C(N=Nc1c(O)[nH]c2ccccc12)c1cccc(S(=O)(=O)N2CCCCC2)c1	14	-2	5	15	-5
CO[C@H]1CN(C)C(=O)c2cc(NC(=O)C3CC3)ccc2OC[C@@H](C)N(CC2CCOCC2)C[C@H]1C	4	-9	7	nt	nt
C[C@@H]1CN([C@H](C)CO)C(=O)Cc2cc(NS(=O)(=O)c3cccs3)ccc2O[C@H]1CN(C)S(=O)(=O)c1cn(C)cn1	0	-60	-9	nt	nt
C[C@H]1CN([C@@H](C)CO)C(=O)c2cccc(NC(=O)Nc3cccc4ccccc34)c2O[C@@H]1CN(C)C(=O)Nc1ccc(C(F)(F)F)cc1	8	74*	5	nt	nt
CS(=O)(=O)c1ccc(C(=O)OCC(=O)NCc2cccs2)cc1[N+](=O)[O-]	8	101*	13	24	92*
C[C@H]1CN([C@@H](C)CO)S(=O)(=O)c2ccc(C#Cc3ccc(F)cc3)cc2O[C@@H]1CN(C)C(=O)CN(C)C	67*	nt	6	nt	nt
O=C(Nc1ccc2c(c1)[C@@H]1C[C@H](CC(=O)N3CCOCC3)O[C@@H](CO)[C@@H]1O2)NC1CCCC1	-3	6	-4	nt	nt
COc1ccccc1N=C1SC(C(=O)Nc2cccc(Cl)c2Cl)C(N)=C1C(N)=O (stereo unspecified)	55*	-6	-5	5	14
CC(C)CC#Cc1cnc2c(c1)C(=O)N([C@H](C)CO)C[C@@H](C)[C@H](CN(C)C(=O)c1cnccn1)O2	-5	nt	-8	nt	nt
CC(C)NC(=O)N(C)C[C@@H]1Oc2c(NS(=O)(=O)c3cccs3)cccc2C(=O)N([C@@H](C)CO)C[C@H]1C	-10	-27	-2	nt	nt
Cn1cc(C(=O)c2ccc(Cl)cc2Cl)cc1C(=O)N/N=C(\N)COc1ccc(Cl)cc1Cl	nt	nt	nt	19	57*
CCc1ccc(NC(=O)NNC(=O)c2cc3ccccc3cc2O)cc1	nt	5	8	-3	-2
C[C@@H]1CN([C@@H](C)CO)C(=O)c2cc(NS(C)(=O)=O)ccc2O[C@@H](C)CCCCO[C@@H]1CN(C)C	4	-6	11	nt	nt
O=c1cnc2ccccc2n1Cc1ccc(Br)cc1	-89	-62	-26	-60	-16
O=C(O)CC/C(=C\c1ccc(N2CCCC2)c([N+](=O)[O-])c1)c1nc2ccccc2s1	9	2	-27	25	4
CCOC1=C2[C@H](c3ccccc3)N(S(=O)(=O)c3ccc(C)cc3)C(C(C)(C)C)[C@H]2C(C#N)(C#N)C(C#N)(C#N)C1 (stereo partly specified)	10	55	13	17	54*
Clc1ccc(-n2ncc3c(NCCN4CCOCC4)ncnc32)cc1	nt	nt	nt	67*	83*
CN(C)c1ccc(N/C=C/C(=O)c2ccco2)cc1	nt	-153	nt	-14	86*
CCOc1cccc2sc(N(CCCN(C)C)C(=O)c3ccc(C(=O)c4ccccc4)cc3)nc12	nt	-1	2	-22	92*
N#Cc1c(F)cccc1N1CCOCC1	nt	nt	nt	nt	87*
CO[C@@H]1CN(C)C(=O)c2cc(NS(=O)(=O)c3ccc(C)cc3)ccc2OC[C@H](C)NC[C@@H]1C	5	4	-8	nt	nt
CNC[C@H]1OCCCC[C@H](C)Oc2ccc(NC(=O)c3ccccc3)cc2C(=O)N([C@H](C)CO)C[C@@H]1C	-2	3	-8	nt	nt
COc1ccc2c3c([nH]c2c1)[C@H](CO)N(C(=O)C1CC1)CC31CCN(C)CC1	10	nt	5	nt	nt
N#Cc1c(N)nc2c(c1N)CC(COc1ccccc1)O2 (stereo unspecified)	nt	nt	nt	-9	-10
C[C@H](CO)N1C[C@H](C)[C@H](CN(C)S(=O)(=O)c2cccs2)Oc2c(NC(=O)Nc3ccc(F)cc3)cccc2C1=O	-15	68*	7	nt	nt
Cc1ccc(S(=O)(=O)N(C)C[C@H]2Oc3c(NC(=O)Nc4cccc5ccccc45)cccc3C(=O)N([C@@H](C)CO)C[C@@H]2C)cc1	3	103*	6	-4	24
C[C@@H]1CN([C@@H](C)CO)C(=O)c2cc(NC(=O)C3CC3)ccc2O[C@H]1CN(C)Cc1ccc(C(=O)Nc2ccccc2N)cc1	39	nt	-12	nt	nt

Screening results: PubChem, several laboratories
